# Assay results taken from publication PMC7862700, “An all-to-all approach to the identification of sequence-specific readers for epigenetic DNA modifications on cytosine”.
# Legend:
# Assay in all cases: DAPPL (digital affinity profiling via proximity ligation, sequencing); 10 mM Tris-HCl pH 7.5, 50 mM NaCl, 1 mM DTT, 4% glycerol, room temperature, 30 min; GST-TFs on glutathione beads, 16-mer random dsDNA library, 0.1% formaldehyde crosslink after washing; high values mean tight binding
# Conditions in all cases: protein: recombinant; tags: N-terminal GST; dsDNA, one strand shown
# [1] = target: T1, FLI1 (Homo sapiens, UniProt Q01543 1-452)
# T1 sequence: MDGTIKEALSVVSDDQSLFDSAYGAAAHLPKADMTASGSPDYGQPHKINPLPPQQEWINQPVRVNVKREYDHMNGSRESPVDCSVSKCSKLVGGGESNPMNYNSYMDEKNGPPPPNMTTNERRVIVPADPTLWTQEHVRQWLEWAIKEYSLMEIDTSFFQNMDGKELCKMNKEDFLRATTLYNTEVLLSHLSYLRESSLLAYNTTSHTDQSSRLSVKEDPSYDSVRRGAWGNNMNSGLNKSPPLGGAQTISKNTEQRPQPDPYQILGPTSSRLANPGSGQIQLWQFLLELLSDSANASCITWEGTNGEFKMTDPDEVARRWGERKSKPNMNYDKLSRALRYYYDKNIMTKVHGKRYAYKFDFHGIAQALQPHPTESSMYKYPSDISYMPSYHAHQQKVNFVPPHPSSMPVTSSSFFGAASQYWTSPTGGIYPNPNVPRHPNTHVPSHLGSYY
# Procedure, shortened: (§1)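 The binding signal reported is, for every hexamer, its read frequency for a factor over its read frequency for the tag-only sample. Reads came from pools of yeast-expressed, GST-fused human transcription factors on glutathione beads, barcoded with DNA and mixed with that sample, which were incubated with 200 nmole of a random double-stranded 16-mer DNA library in Tris/NaCl/DTT/glycerol buffer at room temperature for 30 min. After washing, the pools were crosslinked with 0.1% formaldehyde, proximity-ligated with BsaI/T4 ligase for 1 h at 37 °C, PCR-amplified and sequenced on an Illumina NextSeq500.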
# [2] = target: T2, ELK1 (Homo sapiens, UniProt P19419 1-428)
# T2 sequence: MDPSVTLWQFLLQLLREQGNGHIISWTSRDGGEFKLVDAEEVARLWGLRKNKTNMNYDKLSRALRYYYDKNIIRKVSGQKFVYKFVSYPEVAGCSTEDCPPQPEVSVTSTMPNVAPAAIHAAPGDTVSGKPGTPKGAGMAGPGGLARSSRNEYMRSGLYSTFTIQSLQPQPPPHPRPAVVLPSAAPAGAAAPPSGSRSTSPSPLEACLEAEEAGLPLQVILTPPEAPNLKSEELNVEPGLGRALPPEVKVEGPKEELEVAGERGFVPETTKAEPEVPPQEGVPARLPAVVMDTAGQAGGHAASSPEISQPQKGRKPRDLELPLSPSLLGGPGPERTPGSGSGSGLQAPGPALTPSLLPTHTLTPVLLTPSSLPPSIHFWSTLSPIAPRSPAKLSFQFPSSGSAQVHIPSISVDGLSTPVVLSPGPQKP
# Procedure, shortened: as §1
# [3] = target: T3, GABPA (Homo sapiens, UniProt Q06546 1-454)
# T3 sequence: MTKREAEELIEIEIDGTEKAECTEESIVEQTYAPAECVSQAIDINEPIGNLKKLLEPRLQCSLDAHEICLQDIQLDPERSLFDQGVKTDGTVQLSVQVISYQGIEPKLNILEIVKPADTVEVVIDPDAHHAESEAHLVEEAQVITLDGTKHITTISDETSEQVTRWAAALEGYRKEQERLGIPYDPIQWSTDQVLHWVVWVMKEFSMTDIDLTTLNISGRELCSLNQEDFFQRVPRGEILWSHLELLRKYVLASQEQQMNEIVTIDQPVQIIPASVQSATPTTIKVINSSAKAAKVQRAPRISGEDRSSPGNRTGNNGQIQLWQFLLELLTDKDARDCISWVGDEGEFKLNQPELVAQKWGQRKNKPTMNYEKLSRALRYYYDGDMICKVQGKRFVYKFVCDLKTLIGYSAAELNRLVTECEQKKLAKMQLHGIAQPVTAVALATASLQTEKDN
# Procedure, shortened: as §1
# [4] = target: T4, ERG (Homo sapiens, UniProt P11308 1-479)
# T4 sequence: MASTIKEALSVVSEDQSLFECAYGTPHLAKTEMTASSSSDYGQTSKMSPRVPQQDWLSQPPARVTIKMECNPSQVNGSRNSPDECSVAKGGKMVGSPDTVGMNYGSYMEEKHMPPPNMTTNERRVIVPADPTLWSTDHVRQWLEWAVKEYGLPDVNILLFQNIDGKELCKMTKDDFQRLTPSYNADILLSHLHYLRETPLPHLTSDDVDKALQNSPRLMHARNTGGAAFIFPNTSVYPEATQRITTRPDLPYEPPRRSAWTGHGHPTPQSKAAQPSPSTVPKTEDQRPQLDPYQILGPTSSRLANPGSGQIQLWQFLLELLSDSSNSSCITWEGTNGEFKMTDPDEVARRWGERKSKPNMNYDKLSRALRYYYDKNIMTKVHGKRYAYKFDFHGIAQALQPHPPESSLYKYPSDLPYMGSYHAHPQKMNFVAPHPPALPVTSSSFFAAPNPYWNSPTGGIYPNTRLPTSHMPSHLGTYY
# Procedure, shortened: as §1
# [5] = target: ELF1 (Homo sapiens, UniProt P32519 1-619)
# Procedure, shortened: as §1
# [6] = target: T5, EHF (Homo sapiens, UniProt Q9NZC4 1-300)
# T5 sequence: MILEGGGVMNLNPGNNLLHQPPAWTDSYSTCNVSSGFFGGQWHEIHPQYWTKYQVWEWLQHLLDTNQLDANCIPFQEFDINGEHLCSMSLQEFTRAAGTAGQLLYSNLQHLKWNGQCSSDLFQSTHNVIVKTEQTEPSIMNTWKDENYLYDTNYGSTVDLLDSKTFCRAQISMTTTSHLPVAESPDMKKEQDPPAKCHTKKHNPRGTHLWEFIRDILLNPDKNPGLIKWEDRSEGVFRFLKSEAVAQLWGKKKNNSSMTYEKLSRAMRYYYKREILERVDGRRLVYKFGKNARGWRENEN
# Procedure, shortened: as §1
# [7] = target: SPI1 (Homo sapiens, UniProt P17947 1-270)
# Procedure, shortened: as §1
# [8] = target: SPIB (Homo sapiens, UniProt Q01892 1-262)
# Procedure, shortened: as §1
# [9] = target: T6, ELK3 (Homo sapiens, UniProt P41970 1-407)
# T6 sequence: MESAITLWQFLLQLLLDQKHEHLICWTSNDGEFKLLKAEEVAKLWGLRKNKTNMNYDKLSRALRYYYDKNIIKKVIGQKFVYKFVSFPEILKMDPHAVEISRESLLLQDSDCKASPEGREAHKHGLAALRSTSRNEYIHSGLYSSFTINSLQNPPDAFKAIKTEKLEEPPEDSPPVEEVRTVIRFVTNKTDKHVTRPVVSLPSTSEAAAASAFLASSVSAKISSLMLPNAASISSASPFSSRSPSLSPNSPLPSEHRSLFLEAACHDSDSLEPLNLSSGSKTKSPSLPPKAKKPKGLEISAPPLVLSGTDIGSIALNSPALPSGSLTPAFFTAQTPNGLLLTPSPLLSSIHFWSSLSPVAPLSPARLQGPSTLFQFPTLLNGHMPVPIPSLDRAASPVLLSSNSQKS
# Procedure, shortened: as §1
# ELF1, sequence (P32519 whole entry): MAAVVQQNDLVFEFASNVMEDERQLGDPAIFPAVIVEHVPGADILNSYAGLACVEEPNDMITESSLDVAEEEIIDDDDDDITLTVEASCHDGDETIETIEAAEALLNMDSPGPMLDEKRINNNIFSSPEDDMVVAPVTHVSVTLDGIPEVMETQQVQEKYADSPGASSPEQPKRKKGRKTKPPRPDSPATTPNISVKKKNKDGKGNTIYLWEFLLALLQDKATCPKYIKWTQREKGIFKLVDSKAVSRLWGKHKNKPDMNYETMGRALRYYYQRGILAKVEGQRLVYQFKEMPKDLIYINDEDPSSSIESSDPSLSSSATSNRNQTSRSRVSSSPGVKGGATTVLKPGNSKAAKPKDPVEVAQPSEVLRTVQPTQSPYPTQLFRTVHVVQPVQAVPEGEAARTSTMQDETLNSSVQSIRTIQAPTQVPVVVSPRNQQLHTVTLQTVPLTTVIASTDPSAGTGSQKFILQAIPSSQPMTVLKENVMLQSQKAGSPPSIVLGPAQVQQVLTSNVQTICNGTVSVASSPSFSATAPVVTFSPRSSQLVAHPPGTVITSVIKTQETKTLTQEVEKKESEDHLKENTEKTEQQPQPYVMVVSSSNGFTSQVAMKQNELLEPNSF
# SPIB, sequence (Q01892 whole entry): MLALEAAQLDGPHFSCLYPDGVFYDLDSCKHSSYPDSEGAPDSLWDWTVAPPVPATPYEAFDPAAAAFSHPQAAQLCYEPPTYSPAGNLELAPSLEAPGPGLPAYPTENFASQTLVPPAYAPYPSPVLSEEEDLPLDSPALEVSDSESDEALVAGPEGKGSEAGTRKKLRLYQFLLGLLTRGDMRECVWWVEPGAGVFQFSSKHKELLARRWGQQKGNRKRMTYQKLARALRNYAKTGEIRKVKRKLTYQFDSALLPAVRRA
Sequence,binding signal [1],binding signal [2],binding signal [3],binding signal [4],binding signal [5],binding signal [6],binding signal [7],binding signal [8],binding signal [9]
TAGCTC,"1.17 fold enrichment (6-mer frequency, TF over GST control)","1.13 fold enrichment (6-mer frequency, TF over GST control)","1.2 fold enrichment (6-mer frequency, TF over GST control)","1.11 fold enrichment (6-mer frequency, TF over GST control)","1.18 fold enrichment (6-mer frequency, TF over GST control)","1.25 fold enrichment (6-mer frequency, TF over GST control)","1.21 fold enrichment (6-mer frequency, TF over GST control)","1.05 fold enrichment (6-mer frequency, TF over GST control)","1.28 fold enrichment (6-mer frequency, TF over GST control)"
ATGCTC,"1.43 fold enrichment (6-mer frequency, TF over GST control)","1.31 fold enrichment (6-mer frequency, TF over GST control)","1.36 fold enrichment (6-mer frequency, TF over GST control)","1.34 fold enrichment (6-mer frequency, TF over GST control)","1.36 fold enrichment (6-mer frequency, TF over GST control)","1.34 fold enrichment (6-mer frequency, TF over GST control)","1.41 fold enrichment (6-mer frequency, TF over GST control)","1.35 fold enrichment (6-mer frequency, TF over GST control)","1.27 fold enrichment (6-mer frequency, TF over GST control)"
AATGAC,"1.36 fold enrichment (6-mer frequency, TF over GST control)","1.52 fold enrichment (6-mer frequency, TF over GST control)","1.43 fold enrichment (6-mer frequency, TF over GST control)","1.42 fold enrichment (6-mer frequency, TF over GST control)","1.36 fold enrichment (6-mer frequency, TF over GST control)","1.35 fold enrichment (6-mer frequency, TF over GST control)","1.36 fold enrichment (6-mer frequency, TF over GST control)","1.39 fold enrichment (6-mer frequency, TF over GST control)","1.44 fold enrichment (6-mer frequency, TF over GST control)"
ATCCTC,"1.48 fold enrichment (6-mer frequency, TF over GST control)","1.47 fold enrichment (6-mer frequency, TF over GST control)","1.55 fold enrichment (6-mer frequency, TF over GST control)","1.52 fold enrichment (6-mer frequency, TF over GST control)","1.48 fold enrichment (6-mer frequency, TF over GST control)","1.39 fold enrichment (6-mer frequency, TF over GST control)","1.51 fold enrichment (6-mer frequency, TF over GST control)","1.41 fold enrichment (6-mer frequency, TF over GST control)","1.36 fold enrichment (6-mer frequency, TF over GST control)"
